The source of these data is PubChem BioAssay AID488890 (Southern Research Specialized Biocontainment Screening …, 2010).

Broadly, the inhibition is the relative decrease from the control value, in per cent.

Each structure is given as a SMILES string. Hit rate of the full screen: of about 320,000 compounds, about 1,300 (0.41%) were called active. Inconclusive results (about 3%) are left out. How the calls were made is not given here. A selection follows. Entries with a potency or affinity are not part of this list.

This experiment is described as follows: growth inhibition of non-replicating M. tuberculosis (AID 488890).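 Further: plate controls were DMSO cells for no effect and high antibiotic wells for full effect.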 The settings on record: Mycobacterium tuberculosis non-replicating, at 25 µM, stronger effect = higher value.
Take `COc1ccc(-c2nnc(NC(=O)c3cc(C)on3)s2)cc1`: the inhibition turned out to be 71.9%.
With `O=C(OCc1cc(Cl)cc2c1OCOC2)c1cccnc1Cl`, the inhibition turned out to be 14.6%.
Consider `CC(C)CCNc1nc(N)c([N+](=O)[O-])c(NCCO)n1`, for which the inhibition is -5.48%.
For the molecule `CCOc1cc(C2C(C(=O)c3ccco3)=C(O)C(=O)N2CCc2ccccc2)ccc1O` (stereo not drawn), the inhibition was determined as 29.2%.
With `COc1ccc(C2=NOC(Cn3nc(-c4ccccc4)cc3C(=O)NCc3cccc(Br)c3)C2)cc1` (stereo not drawn), the inhibition was -12.8%.
For `Cn1c(N2CCCCC2)cc(=O)n(C)c1=O`, the inhibition was -10.1%.
Turning to `CCOC(=O)C1CCCN(C2CC(=O)N(c3ccccc3)C2=O)C1` (stereo not drawn), the inhibition was found to be 30.8%.
In the case of `COC(=O)[C@@H]1C[C@@H]2CC[C@@H](O)C[C@@H]2N1Cc1ccccc1OS(=O)(=O)c1ccc(C)cc1` it was 26.6%; in that of `Cc1cccc(-c2noc(CCCC(=O)NCC3CCCO3)n2)c1` (stereo not drawn), 16.8%.
As for `O=C(c1cccc(S(=O)(=O)NCc2ccccc2)c1)N1CCN(c2ccccc2)CC1`, the inhibition was found to be 17.1%.
In the case of `Cc1ccn2c(=O)nc(SCC(=O)Nc3ccc4c(c3)OCO4)nc2c1` it was 25.1%; in that of `O=C(COC(=O)c1ccc([N+](=O)[O-])cc1)Nc1ccc(Cl)cn1`, 34.3%.
For `Cc1ccc(C(=O)OCC(=O)Nc2ccc(Cl)cn2)s1` the value was 35.7%.
With `O=C(COc1ccc(Cl)cc1Cl)Nc1ccc(Cl)cn1`, the inhibition was 61%.
As to `O=C(COc1ccccc1Cl)Nc1ccc(Cl)cn1`, the inhibition amounted to 29.8%.
In the case of `c1ccc(-c2nnc(OCC3CCCO3)c3ccccc23)cc1` (stereo not drawn), the inhibition amounted to 4.74%.
On to `CCOc1ccc(C(=O)N/N=C/c2ccc(SC)cc2)cc1`, for which the inhibition is 7.39%.
In the case of `COc1ccc(Br)cc1S(=O)(=O)N1CCN=C1c1ccccc1`, the inhibition was 9.49%.
`CCOC(=O)c1c[nH]c2c(C)ccc(Cl)c2c1=O`: the inhibition turned out to be 5.99%.
In the case of `Cc1cccc(N=N/C(=C\O)C(=O)c2cccs2)c1` it was 23.2%; in that of `O=C(/C(=C/O)N=Nc1ccccc1)c1cccs1`, 29.9%; in that of `CC1CCN(C(=O)CCCNC(=O)Cn2cnc3sc4c(c3c2=O)CCCC4)CC1`, -3.59%.
For `Cc1onc(-c2c(F)cccc2Cl)c1C(=O)NCCc1ccncc1` the value was -2.23%.
For `O=C(NCc1cccc2[nH]ccc12)C1CCC(=O)N(CCc2ccc(Cl)cc2)C1` (stereo not drawn), the inhibition is 14.7%.
As to `CN1C[C@@H]2C[C@@H](C3=Cc4cc(Cl)ccc4OC3)N3CCC[C@@]23C1=O`, the inhibition stood at 8.63%.
Regarding `CN(CC(=O)Nc1ccccc1N1CCOCC1)CC(=O)Nc1ccc(F)c(F)c1F`, the inhibition came out at 7.73%.
Turning to `CCCC(=O)NC(Nc1ccc(S(=O)(=O)Nc2cc(C)on2)cc1)(C(F)(F)F)C(F)(F)F`, the inhibition amounted to 69.8%.
Turning to `C/C(=N/NC(=O)c1ccccc1)C(=O)O`, the inhibition was 21.7%.
Regarding `O=C(N/N=C/c1ccc2c(c1)OCO2)C1COc2ccccc2O1` (stereo not drawn), the inhibition turned out to be 69.6%.
On to `CC(/C=C/c1ccc2c(c1)OCO2)=N\NC(=O)C(O)c1ccccc1` (stereo not drawn), for which the inhibition is -1.85%.
Turning to `CC(/C=C/c1ccccc1F)=N\NC(=O)C(C)C`, the inhibition was 13.2%.
As to `CC(/C=C/c1ccccc1)=N/NC(=O)CNC(=O)c1ccc2c(c1)OCO2`, the inhibition was -0.44%.
For `CC(/C=C/C=C/c1ccccc1)=N/NC(=O)c1ccc2c(c1)OCCO2`, the inhibition is 11.1%.
